Source: PubChem
HttQ103 aggreg = qHTS Multiplex Assay to Identify Dual Action Probes in a Cell Model of Huntington: Aggregate Formation (GFP) | PC12 HttQ103-GFP aggregates, Acumen cytometry, 40 h | 220,000 compounds, 1.1% hits | Potency, µM (doses to about 46.1 µM), for the others: top-dose activity change, negative = inhibition, most hits filed as inhibitors | AID 1688, 2009; note: potency is the fitted concentration of half-maximal effect; % is set by controls: 0 for no effect and ±100 for the full control effect; nearly all actives have a fitted effect of over 60% in size
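Quantitative HTS on tebufenozide-induced (100 nM) PC12 cells stably expressing polyQ103 Huntingtin exon 1–GFP. Reduction of bright GFP aggregates, detected by laser scanning cytometry after lysis, identified actives across the titration.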
HPGD inh = qHTS Assay for Inhibitors of HPGD (15-Hydroxyprostaglandin Dehydrogenase). 15-hydroxyprostaglandin dehydrogenase [NAD(+)] (Homo sapiens), P15428. purified HPGD, NADH fluorescence kinetic, PGE2 substrate. Potency, µM, for the others: at the top dose activity change, negative = inhibition, usual class: inhibitors. 150,000 compounds, 4.3% hits. AID 894, 2007; active = well fitted inhibition curve with a large enough effect, not every such curve was filed as active; inconclusive = small, poorly fitted or top-dose-only effect, or another doubt; inactive = no such curve, though single readings can be large or run the other way; note: potency is the fitted concentration of half-maximal effect; % is set by controls: 0 for no effect and ±100 for the full control effect
Target sequence (P15428 whole entry, looked up): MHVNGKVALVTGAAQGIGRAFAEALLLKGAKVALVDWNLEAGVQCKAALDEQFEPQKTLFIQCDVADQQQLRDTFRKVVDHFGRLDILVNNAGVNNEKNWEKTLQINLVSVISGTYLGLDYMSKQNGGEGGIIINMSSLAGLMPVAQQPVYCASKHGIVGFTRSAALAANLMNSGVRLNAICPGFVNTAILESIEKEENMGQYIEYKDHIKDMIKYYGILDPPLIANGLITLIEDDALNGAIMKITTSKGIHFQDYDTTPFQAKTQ
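20 nM HPGD preincubated 15 min at room temperature with compound in 50 mM Tris-HCl pH 8, 0.01% Tween 20. Started with 1 mM NAD+ and 30 uM prostaglandin E2; NADH fluorescence (360/450 nm) read 5 times over 30-s intervals, last minus first.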
PNC assembly inh = High Content Assay for Compounds that inhibit the Assembly of the Perinucleolar Compartment. PC3M PTB-GFP, PNC prevalence imaging, 16 h; active compounds read low. activity change (PNC), negative = inhibition, % at 10 µM. 140,000 compounds, 3.1% hits;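 active = readout at or below -70, meaning at least 70% loss of cells showing the perinucleolar compartment, a nuclear body marking cancer cells; inconclusive = readout between -30 and a set limit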;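 note: plate controls were DMSO wells for no effect and camptothecin positive control wells for full effect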
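PC3M cells stably expressing PTB-GFP, 750–1000 cells/well, treated 16 h at 37 °C with compound (23 nl of library stock), in duplicate. After paraformaldehyde fixation and Hoechst stain, imaged at 20x; PNC prevalence scored by image analysis.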
HTT ATP protect = qHTS Multiplex Assay to Identify Dual Action Probes in a Cell Model of Huntington: Cytoprotection (ATP). PC12 HTT-Q103 induced, cytoprotection, ATP luminescence, 40 h. Potency, µM (top dose mostly 56.4 µM), for inactives: cytoprotection (ATP increase), most hits filed as activators. 230,000 compounds, 0.14% hits; note: potency is the fitted concentration of half-maximal effect; % of control where 0% means no effect; nearly all actives have a fitted effect of over 45% in size
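Stable PC12 Q103-GFP cells in serum-supplemented, phenol red-free DMEM; induction by tebufenozide at 100 nM final; compound dose series; cell viability quantified luminescently from ATP.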
CBFb RUNX1 block = qHTS Assay for Compounds Blocking the Interaction Between CBF-beta and RUNX1 for the Treatment of Acute Myeloid Leukemia | AlphaScreen CBFb-His/RUNX1-biotin binding, biochemical | Potency, µM (top dose mostly 59.8 µM), for inactives: at the highest dose activity, negative = inhibition, actives largely listed as inhibitors | 230,000 tested, under 10 active; note: % of control where 0% means no effect
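CBF-beta (His) and RUNX1 (biotin), 30 nM each; 20 min preassociation; + compound, 15 min; + beads 50 ng each (Ni, streptavidin), 90 min; RT; AlphaScreen read.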
ALDH1A1 inh = qHTS Assay for Inhibitors of Aldehyde Dehydrogenase 1 (ALDH1A1); Purified ALDH1A1, NADH fluorescence, propionaldehyde substrate; Potency, µM (doses to about 75.3 µM), inactives show at the highest dose activity, negative = inhibition, usual class: inhibitors; 220,000 compounds, 7.3% hits; Aldehyde dehydrogenase 1A1 (Homo sapiens), P00352; AID 1030, 2008; active = well fitted inhibition curve with a large enough effect, not every such curve was filed as active; inconclusive = small, poorly fitted or top-dose-only effect, or another doubt; inactive = no such curve, though single readings can be large or run the other way;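 note: potency is the fitted concentration of half-maximal effect; plate controls were no enzyme wells and a reference inhibitor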
Target sequence (P00352 whole entry, looked up): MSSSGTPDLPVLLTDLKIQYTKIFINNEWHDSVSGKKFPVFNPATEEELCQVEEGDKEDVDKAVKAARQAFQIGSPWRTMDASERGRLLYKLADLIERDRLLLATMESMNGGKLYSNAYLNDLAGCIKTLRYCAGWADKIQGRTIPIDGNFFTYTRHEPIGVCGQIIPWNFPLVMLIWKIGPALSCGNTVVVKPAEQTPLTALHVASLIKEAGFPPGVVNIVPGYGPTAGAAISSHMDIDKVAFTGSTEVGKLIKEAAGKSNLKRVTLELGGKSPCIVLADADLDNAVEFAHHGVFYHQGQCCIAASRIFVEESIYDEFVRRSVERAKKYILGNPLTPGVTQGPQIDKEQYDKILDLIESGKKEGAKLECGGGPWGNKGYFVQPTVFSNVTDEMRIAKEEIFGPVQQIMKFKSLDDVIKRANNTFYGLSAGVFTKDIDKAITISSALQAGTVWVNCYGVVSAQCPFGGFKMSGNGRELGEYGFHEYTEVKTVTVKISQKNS
* marks the source's active call; other numbers are inactive results; ? = inconclusive; . = no result shown; [ ] = dose if it differs, or a comment. An excerpt weighted towards active compounds, which were near 11% of everything screened. Unless noted, calls come from the whole dose curve; as a rule, active = well fitted curve in the direction sought with a large enough effect; inconclusive = small, poorly fitted or top-dose-only effect, or another doubt; inactive = no such curve, though single readings can be large; an effect the other way counts as inactive or inconclusive.

SMILES	HttQ103 aggreg	HPGD inh	PNC assembly inh	HTT ATP protect	CBFb RUNX1 block	ALDH1A1 inh
CCOc1ccc(OCc2ccc(C(=O)NCC3CCCO3)o2)cc1 (stereo not drawn)	2%	-29%	3	36%[10 µM]	-1%	-12%
N#Cc1c(N)sc(=S)c2c1CCCCC2	-21%	16µM*	44	-8%[10 µM]	-26%	?
CO[C@@H]1COC(=O)C/C=C\[C@@H](C)[C@H](OC)COC(=O)[C@H](COCc2ccccc2)NC(=O)C/C=C\[C@H]1C	.	.	.	3.2µM*	7%[13.1 µM]	-15%[13.5 µM]
CC1CC(C)CN(CCOCCSc2ccc(Cl)cc2)C1 (stereo not drawn)	22%[9.22 µM]	.	.	-3%	-1%	0%
CCc1ccc(NC(=O)C(=O)NCCN2CCN(C(=O)c3ccco3)CC2)cc1	10%	-10%	22	28%[1.9 µM]	7%	22µM*
CCOC(=O)N1CCN(C(=O)C2CCC(C(=O)N3CCN(C(=O)OCC)CC3)CC2)CC1 (stereo not drawn)	.	.	.	-3%[0.074 µM]	.	.
CO[C@H]1COC(=O)[C@H](C)COC(=O)[C@@H](Cc2ccccc2)NC(=O)C/C=C\[C@H]1C	.	.	.	-5%[10 µM]	8%[13.1 µM]	3%[13.5 µM]
c1csc(Cn2nnnc2CN2CCN(c3nc4ccccc4s3)CC2)c1	-12%	-9%	?	5%	7%	16µM*
COc1ccc(-n2nnnc2-c2cccc(OC)c2)cc1	20%	-10%	-83*	-30%[10 µM]	12%	2%
CC(C)c1ccc(/C=C/C(=O)NCc2ccc(S(N)(=O)=O)cc2)cc1	-1%	.	.	7%[10 µM]	-4%	28µM*
COc1ccc2c(Cl)c(-c3nnc4n3CCCCC4)sc2c1	-26%	1µM*	3	-18%[4.97 µM]	-7%	?
COCCn1c(=O)c(C)nc2cnc(N3CCOCC3)nc21	.	.	.	-1%	.	?
CCCCC/C=C\C/C=C\C/C=C\C/C=C\CCCCCC(N)=O	.	-6%	.	-6%	11%	-2%
O=c1c(-c2cccs2)nc2cnc(N3CCNCC3)nc2n1Cc1cccs1	.	.	.	-254%	.	?
COc1cc(C(=O)N2CCC(NC(=O)C(Cc3ccc(C)cc3)NC(C)=O)CC2)cc(OC)c1OC (stereo not drawn)	-7%	-5%	?	6%[10 µM]	-2%	6%
O=C(c1ccco1)N1CCN(C(=O)c2cccs2)CC1	10%	-6%	25	-1%	0%	-5%
CCOc1ccc(C2C(C#N)=C(N)N3C(=C2C#N)Sc2ccccc23)cc1 (stereo not drawn)	7%	-5%	18	0%	25%	?
COCC(=O)NC1CCN(CC(=O)Nc2ccc(OC)cc2[N+](=O)[O-])CC1	-8%	-11%	-26	-2%	-3%	13µM*
Cc1nnc(SCC(=O)NCC2CCCO2)n1-c1ccccc1 (stereo not drawn)	-3%	-19%	-118*	-2%[10 µM]	-2%	?
O=C(C1CCC(CNc2c(N3CCCCC3)c(=O)c2=O)CC1)N1CCc2ccccc2C1 (stereo not drawn)	4%	0.56µM*	-27	-7%	-7%	-2%
CC(C)N=C(NS(=O)(=O)c1ccc(Br)cc1)c1ccc(Cl)cc1	9%[9.22 µM]	.	.	8%[10 µM]	-6%	4%
O=c1c(-c2nnc(SCc3ccc(Cl)c(Cl)c3)o2)cccn1Cc1ccccc1	?	?	42	-53%	5%	?
CC(C)CNC(=O)O	.	-14%	.	-10%[10 µM]	.	-10%[13.5 µM]
CC(=NCC(=O)O)c1ccccc1	.	0%	.	-2%[10 µM]	.	5%[13.5 µM]
O=C(CSc1nc2ccccc2s1)Nc1ccc2c(c1)oc1ccccc12	-16%	-14%	31	10%[10 µM]	-2%	25µM*
SMILES	HttQ103 aggreg	HPGD inh	PNC assembly inh	HTT ATP protect	CBFb RUNX1 block	ALDH1A1 inh
c1ccc(N2CCN(c3nc4ccccc4n4cnnc34)CC2)cc1	17%	?	23	-40%	1%	-11%
Cc1c(Cl)cc(C(C)(C)C)c(O)c1Cc1c(C)c(Cl)cc(C(C)(C)C)c1O	.	-1%	.	5%[10 µM]	.	3%[13.5 µM]
O=C(/C=C/c1ccco1)NCC1CCCO1 (stereo not drawn)	6%	?	-11	-6%	2%	22µM*
CN(c1cccc(NC(=O)CN(c2ccc(Cl)c(Cl)c2)S(=O)(=O)c2ccccc2)c1)S(C)(=O)=O	?	-6%	-100*	26%[10 µM]	1%	-3%
CCCn1c(C)nc2c(N3CCOCC3)nc(C)nc21	.	-4%	.	-13%	2%	-1%
COCCCNC(=O)Cc1coc2ccc3ccccc3c12	0%	.	.	-11%	-7%	3%
C1=CC2c3ccccc3NC(c3ccncc3)C2C1 (stereo not drawn)	23%	22µM*	3	-17%[10 µM]	?	10µM*
CCC(c1nnnn1C1CCCC1)N1CCC(C(N)=O)CC1 (stereo not drawn)	-4%	.	.	-44%	18%	?
C[C@@H]1CC2C3CCC4=CC(=O)C=C[C@]4(C)[C@@]3(F)[C@@H](O)C[C@]2(C)[C@@]1(O)C(=O)COC(=O)c1cccc(S(=O)(=O)O)c1 (stereo partly drawn)	2%	.	.	-16%	.	.
Cc1[nH]nc(N=CC2=C(O)CC(C)(C)CC2=O)c1-c1ccccc1	2%	-17%	?	-9%[10 µM]	11%	28µM*
Cc1ccccc1OCC1CN(CN2CCOCC2)C(=O)O1 (stereo not drawn)	4%[9.22 µM]	-1%	-87*	-14%[10 µM]	4%	3%
COc1ccc(Cl)cc1-c1ccc(C(=O)O)s1	.	?	.	-99%[96.6 µM]	5%[89.1 µM]	?
COc1ccccc1C(=O)C1Nc2ccccc2-c2nnc(SC)nc2O1 (stereo not drawn)	23%	-15%	-104*	16%[10 µM]	-4%	22µM*
COc1cccc(CNC(=O)CCC2CCCN(C(=O)Cc3ccccc3F)C2)c1 (stereo not drawn)	.	.	.	.	-2%	11µM*
CCOC(=O)/C(C#N)=C/c1cn(CCC(=O)O)nc1-c1ccc(Cl)cc1	-8%	-10%	-8	9%[10 µM]	1%	1%
C=CCn1c2ccccc2n2nc(C)c(=O)nc12	10%	?	-100*	13%[10 µM]	-2%	?
